A short description of this assay: cellular ROS inducers, fluorescent dye readout – U2OS cells, fluorescence, dry powder, dose response (AID 624441). The settings on record: U2OS ROS induction, H2DCF-DA fluorescence, stronger effect = higher value; at 19.5 µM unless noted.

Unmarked numbers belong to inactive results.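 The calls were made as follows: active = activation curve reaches 40% at a concentration no higher than the top valid dose tested; inactive = signal falling instead of rising, plus the rest.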

As to `Nc1nc(SCc2ccc(F)cc2)ns1`, the max activation was 27%.

Turning to `O=C(Nc1nc(SCc2ccccc2)ns1)C1CC=CCC1` (configuration not stated), the max activation is 33.9% [at 38 µM].

In the case of `Cc1ccccc1CSc1nsc(N)n1`, the max activation is 36.4% [at 5 µM].

For `O=C(Nc1nc(SCc2ccccc2)ns1)C1CCC1`, the max activation was 11.4%.

Consider `O=C(Nc1ccccc1)Nc1nc(SCc2ccccc2)ns1`, for which the max activation is -12% [at 10 µM].

As for `Cc1cccc(CSc2nsc(N)n2)c1`, the max activation was 19.3% [at 1.2 µM].

With `Nc1nc(S(=O)(=O)Cc2ccccc2)ns1`, the max activation was 20.7% [at 0.0195 µM].

As to `Cc1ccccc1CSc1n[nH]c(N)n1`, the max activation is 26% [at 0.0195 µM].

For `Nc1nc(SCc2ccccc2Cl)ns1`, the max activation was 15.6% [at 0.0001 µM].

`Cc1ccccc1CSc1nnc(N)s1`: the max activation was 9.38%.

Regarding `Nc1nc(SCc2ccc(Cl)cc2Cl)ns1`, the max activation was 43.7%.

Consider `Nc1nc(SCc2ccccc2)ns1`, for which the max activation is 18.5% [at 0.3 µM].

The values are drawn from PubChem BioAssay AID624441 (Broad Institute, 2012).
